PubChem BioAssay (EPA / NIEHS)
Inconclusive results are not listed. Calls of active or inactive are those of the source. Rule for the calls: active = hit-call score of the fitted dose curve at least 0.9, where 1 is the maximum; inconclusive = response in the unintended direction; inactive = score below 0.9.

Target: Luciferin 4-monooxygenase (Photinus pyralis) (UniProt P08659)
Assay: CCTE_Simmons_QuantiLum_inhib_2: CCTE's Firefly Luciferase Inhibition Assay, Simmons Lab (AID 2283767);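 for AC50: potency for inhibitors that lower luciferase luminescence relative to DMSO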
Protocol: CCTE_Simmons_QuantiLum_inhib_2 is a biochemical, single-readout assay that uses purified luciferase enzyme in a cell-free assay.Measurements were taken 0.5 hour after chemical dosing in a 384-well plate.CCTE_Simmons_QuantiLum_inhib_2 is the assay component measured from the CCTE_Simmons_QuantiLum_inhib_2 assay. It is designed to make measurements of enzyme activity, a form of enzyme reporter, as detected with bioluminescence signals by Luciferase-coupled Quantilum levels technology. This is a secondary assay to CCTE_Simmons_AUR_TPO to evaluate nonspecific enzyme inhibition.Data from the assay component CCTE_Simmons_QuantiLum_inhib_2 was analyzed at the endpoint, CCTE_Simmons_QuantiLum_inhib_2, in the positive analysis fitting direction relative to DMSO as the negative control and baseline of activity. Using a type of enzyme reporter, measures of enzyme activity for loss-of-signal activity can be used to understand inhibition of firefly luciferase. This is an assay endpoint to indicate nonspecific protein inhibition for comparison to aeid 1508 for thyroperoxidase inhibition. To generalize the intended target to other relatable targets, this assay endpoint is annotated to the oxidoreductase intended target family, where the subfamily is monooxygenase.
Quanti-Lum recombinant luciferase (Promega; Madison, Wisconsin) was diluted to 76.9 ng/ml with 200mM potassium phosphate buffer supplemented with 1 mg/ml bovine serum albumin and 65ul (5ng recombinant luciferase) per well was dispensed into opaque, white 384-well plates (Greiner, BioExpress) using an automated liquid handler (BioTek MicroFlo) with a plastic 5 ul tubing cassette. Test compounds were administered using the HDRT as described earlier to achieve a 0.5% final DMSO concentration. Microplates were incubated at 37C in the dark for 30min to mimic the AUR-TPO assay conditions. Luciferase detection reagent (25 ul per well; 9.2 mM dithiothreitol, 75uM Coenzyme A, 147uM dATP, 150uM D-luciferin, 8.9 mM Tricine, 297uM (MgCO3)4.Mg(OH)2.5H20, 742uM MgSO4, 27.8uM EDTA, pH 7.8, final assay concentrations) was then added using a BMG Clariostar plate reader equipped with syringe injectors (BMG LabTech; GmbH). Plates were read using a kinetic luminescence protocol (top read) whereby each well was individually injected with luciferase detection reagent immediately prior to measurement. Three biological replicates of technical singles were run for every chemical concentration tested. A titrated range of LUCINH2 served as a positive control on each plate of the luciferase inhibition screening assay. Test chemicals were administered as a titrated series of 8 concentrations from 5 nM up to 87.5 uM [final] for 30 minutes prior to single endpoint detection. Dimethylsulfoxide [DMSO] was used as the vehicle control. Luciferase Inhibitor I [2-(5-(2-Methoxyphenyl)-1,2,4-oxadiazol-3-yl)pyridine] was used as the positive control and was administered as a titrated series of 8 concentrations from 1 nM up to 100 uM [final].

Chain of Luciferin 4-monooxygenase (Photinus pyralis) (P08659 whole entry, looked up): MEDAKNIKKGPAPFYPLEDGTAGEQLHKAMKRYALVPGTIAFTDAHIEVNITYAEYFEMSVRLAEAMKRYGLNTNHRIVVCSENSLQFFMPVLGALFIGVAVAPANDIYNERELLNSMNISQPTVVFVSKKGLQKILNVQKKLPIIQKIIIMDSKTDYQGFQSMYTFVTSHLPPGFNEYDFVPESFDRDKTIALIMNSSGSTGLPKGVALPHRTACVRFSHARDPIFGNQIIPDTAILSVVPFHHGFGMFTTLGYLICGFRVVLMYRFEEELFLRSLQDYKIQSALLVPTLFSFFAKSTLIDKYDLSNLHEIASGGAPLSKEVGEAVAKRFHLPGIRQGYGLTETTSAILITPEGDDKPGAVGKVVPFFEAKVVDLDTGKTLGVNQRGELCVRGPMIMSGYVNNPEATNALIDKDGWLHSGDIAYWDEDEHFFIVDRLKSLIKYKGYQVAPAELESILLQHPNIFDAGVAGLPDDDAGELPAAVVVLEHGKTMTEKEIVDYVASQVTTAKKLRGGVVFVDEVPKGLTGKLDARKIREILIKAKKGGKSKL

AC50, active:
CCCCCCc1ccc(N)cc1 77.1 µM, Cc1cc(C(=C2C=CC(=Nc3ccc(S(=O)(=O)O)cc3)C=C2)c2ccc(Nc3ccc(S(=O)(=O)O)cc3)cc2)cc(S(=O)(=O)O)c1N 42.8 µM, Cc1[nH]nc2c1N=C(c1ccccc1Cl)c1cc([N+](=O)[O-])ccc1N2 44.6 µM, O=C1OC2(c3ccccc31)c1cc(I)c(O)c(I)c1Oc1c2cc(I)c(O)c1I 6.41 µM

outcome, inactive:
Cc1cc(Cc2cc(C)cc(C(C)(C)C)c2O)c(O)c(C(C)(C)C)c1, C[C@]12CC[C@@H]3c4ccc(O)cc4CC[C@H]3[C@@H]1C[C@@H](O)[C@@H]2O, Cc1cc(C(C)(C)C)c(O)c(C(C)(C)C)c1, CCc1cccc(CC)c1N(COC)C(=O)CS(=O)(=O)O, COc1cc([N+](=O)[O-])ccc1N, CCCCCCCCCCCCOC(=O)c1cc(O)c(O)c(O)c1, CN(Cc1cnc2nc(N)nc(N)c2n1)c1ccc(C(=O)N[C@@H](CCC(=O)O)C(=O)O)cc1, CCCCCCCCCCCC
